Source: PubChem
Glioma ERSR ind: induces the endoplasmic reticulum stress response in human glioma cells | U87-MG GRP78 promoter luciferase reporter, 16 h | Potency, µM, usual class: activators | actives 0.02% (n = 420,000) | AID 602332; note: series mostly up to about 76 µM; nearly all actives have a fitted effect of over 35% in size
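Stably transfected U87-MG human glioma cells carrying a GRP78-based luminescent sensor were seeded at 1000 cells/well, pin-dosed with compounds and incubated 16 h. Luciferase reagent was then added, and end-point luminescence was read after 10 min at room temperature.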
12-LOX inh: blocks human arachidonate 12S-lipoxygenase; P18054; Potency, µM (doses to about 108 µM), hits mostly inhibitors; AID 1671190; actives 1.1% (n = 580,000); purified 12hLO, xylenol orange hydroperoxide absorbance
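Purified human 12hLO at 150 nM in 25 mM Hepes, 0.01% Triton X-100, pH 7.0, preincubated 15 min at room temperature with compound. Reaction started with 40 uM arachidonic acid, 30 min at room temperature. Hydroperoxide measured by Fe-xylenol orange, 573/405 nm absorbance ratio.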
Sfp PPTase inh: Sfp phosphopantetheinyl transferase inhibition. Biochemical Sfp PPTase activity, qHTS. Potency, µM, hits mostly inhibitors. actives 3.5% (n = 310,000). Q9F4F7;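 note: the enzyme is Sfp with the accession as filed and its product quenches rhodamine fluorescence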
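With Hepes-Na pH 7.6 buffer containing 10 mM MgCl2, Sfp (15 nM) modified BHQ-2-YbbR (12.5 uM) using rhodamine-CoA (5 uM). Two reads 30 minutes apart at 525/598 nm yielded each well's rate.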
G9a block: G9a (human) methyltransferase inhibition; Q96KQ7; G9a H3K9 monomethylation, AlphaScreen, 2 h; Potency, µM (titrated, usually from 102 µM), most hits filed as inhibitors; actives 8.8% (n = 350,000); AID 504332; note: nearly all actives have a fitted effect of over 75% in size
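Readings reflect AlphaScreen signal from monomethyl-H3K9 antibody detection. HMT at 20 nM; substrate b-H3K9 500 nM; cofactor SAM 20 uM; 2 h RT reaction; compounds tested as titrations in qHTS with 15 min preincubation.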
VDR inh: vitamin D3 receptor (human) inhibition. P11473. VDR-SRC2-3 peptide fluorescence polarization, 2 h. Potency, µM, usual class: inhibitors. actives 0.93% (n = 400,000). AID 504847
Target sequence (P11473 whole entry, looked up): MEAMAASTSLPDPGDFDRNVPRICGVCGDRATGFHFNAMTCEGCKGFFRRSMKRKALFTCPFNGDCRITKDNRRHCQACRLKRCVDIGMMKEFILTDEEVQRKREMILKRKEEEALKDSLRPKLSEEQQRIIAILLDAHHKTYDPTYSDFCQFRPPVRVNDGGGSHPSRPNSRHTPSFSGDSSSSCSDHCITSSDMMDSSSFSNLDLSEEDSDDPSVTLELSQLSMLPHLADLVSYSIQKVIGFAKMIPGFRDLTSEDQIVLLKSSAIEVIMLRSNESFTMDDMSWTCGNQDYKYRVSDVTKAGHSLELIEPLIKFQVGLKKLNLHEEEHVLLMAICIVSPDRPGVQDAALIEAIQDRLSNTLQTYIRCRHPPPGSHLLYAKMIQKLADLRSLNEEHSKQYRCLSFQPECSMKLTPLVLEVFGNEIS
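Reagent solutions, kept cold and dark, are dispensed first; compounds are then pinned in at 23 nl, plates briefly spun, and incubated 2 h at ambient temperature. Inhibition of VDR–SRC2-3 peptide binding is read by fluorescence polarization.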
Sfp inh conf: Sfp phosphopantetheinyl transferase inhibition, confirmation; shares compounds with Sfp PPTase inh; actives 79% (n = 380); Potency, µM (doses to about 114 µM), most hits filed as inhibitors; AID 2701; Sfp PPTase enzymatic assay, qHTS titration
Sfp PPTase gel: Blocks Sfp PPTase activity, gel read-out. shares compounds with Sfp PPTase inh. Potency, µM, hits mostly inhibitors. actives 20% (n = 210). AID 2707. purified Sfp, gel-based phosphopantetheinylation read-out;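 active = potency below 100 µM; inconclusive = dose-dependent response but potency above 100 µM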;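 note: potency is an IC50 for inhibitors of Sfp transfer activity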
VDR confirm: confirmation of human vitamin D receptor inhibitors | shares compounds with VDR inh | VDR-coactivator inhibition assay, qHTS confirmation | Potency, µM, usual class: inhibitors | actives 89% (n = 840)
VDR FP: confirmation of human VDR-coactivator binding inhibitors, fluorescein label. shares compounds with VDR inh. VDR-coactivator binding, fluorescein fluorescence polarization. Potency, µM (highest dose often 57.1 µM), actives largely listed as inhibitors. actives 48% (n = 840)
VDR bla: VDR (human) inhibition, cell-based beta-lactamase validation | shares compounds with VDR inh | VDR beta-lactamase reporter cells, FRET ratio; cells co-treated with VDR agonist LG190178 | Potency, µM (series often up to 46.1 µM), actives largely listed as inhibitors | actives 23% (n = 840)
VDR viability: cytotoxic in counter-screen for VDR inhibitors. Potency, µM (top dose mostly 48.3 µM), actives largely listed as cytotoxic. actives 18% (n = 840). shares compounds with VDR inh. cytotoxicity counter-screen, cell viability, qHTS; note: nearly all actives have a fitted effect of over 75% in size
Large screens that a line does not name were inactive (follow-up assays come after a bar, where shown); ! = not active in a repeat. Many of the other results were omitted from the sample, so hits are more common in it than they were. Unless noted, calls come from the whole dose curve; as a rule, active = well fitted curve in the direction sought with a large enough effect; inconclusive = small, poorly fitted or top-dose-only effect, or another doubt; inactive = no such curve, though single readings can be large; an effect the other way counts as inactive or inconclusive.

Cc1ccc(NC(=S)N2CCC(c3ccc(C)cc3)C2)cc1 (stereo not drawn)	12-LOX inh inconclusive, Sfp PPTase inh 32µM, G9a block 10µM, VDR inh inconclusive | Sfp inh conf 37µM | Sfp PPTase gel inconclusive
Cc1ccc(-c2nc(CSc3nc4ncccc4[nH]3)c(C)o2)cc1	none (no result: Glioma ERSR ind, Sfp PPTase inh, G9a block, VDR inh)
CC(C)C(C)NC(=O)CSc1nc2scc(-c3ccco3)c2c(=O)n1-c1ccccc1 (stereo not drawn)	Sfp PPTase inh 4.5µM | Sfp inh conf 30µM | Sfp PPTase gel inconclusive
Cc1cc(Br)ccc1NC(=O)CN(C)Cc1nc2ccccc2o1	none (no result: Glioma ERSR ind, Sfp PPTase inh, G9a block, VDR inh)
O=C1CCSc2c1cccc2C(=O)NCC1CCN(Cc2cccc(F)c2)CC1	none (no result: Glioma ERSR ind, Sfp PPTase inh, G9a block, VDR inh)
COc1cc2ccccc2cc1C(=O)N1CCN(CC(=O)Nc2ccccc2Cl)CC1	none (no result: Glioma ERSR ind, Sfp PPTase inh, G9a block, VDR inh)
O=C(O)C(O)c1ccco1 (stereo not drawn)	Sfp PPTase inh 45µM, G9a block 11µM (no result: 12-LOX inh) | Sfp inh conf inconclusive | Sfp PPTase gel inactive
O=C(CSc1nccc(C(F)(F)F)n1)NC1CCCCCCC1	none (no result: Glioma ERSR ind, Sfp PPTase inh, G9a block, VDR inh)
O=[N+]([O-])c1cc([N+](=O)[O-])c(Oc2cccc3c2CCCC3)cc1NN1CCCCC1	none (no result: Sfp PPTase inh, G9a block)
O=C(NCCc1ccccc1)c1ccc(-c2ccc(F)cc2)o1	none
COc1ccc(CN2CCCCCNC(=O)CC2c2ccccc2)cc1Cn1ccnc1 (stereo not drawn)	none (no result: Glioma ERSR ind, Sfp PPTase inh, G9a block, VDR inh)
CC(NC(=O)c1sc2cc([N+](=O)[O-])ccc2c1Cl)C(C)(C)C (stereo not drawn)	12-LOX inh 31.6µM, Sfp PPTase inh 7.94µM, G9a block 1.58µM, VDR inh inconclusive | Sfp inh conf 0.527µM | Sfp PPTase gel 0.69µM | VDR confirm 5.62 | VDR FP 3.16µM | VDR bla inactive | VDR viability inactive
COc1ccc2c(CN3CCN(c4ccccc4)CC3)cc(=O)oc2c1	none (no result: Glioma ERSR ind, Sfp PPTase inh, G9a block, VDR inh)
CC1CCN(S(=O)(=O)c2ccc(C(=O)Nc3sc4c(c3C(N)=O)CC(C)(C)NC4(C)C)cc2)CC1	12-LOX inh inconclusive (no result: Sfp PPTase inh)
c1ccc(CSc2nnc(-c3ccco3)n2Cc2ccco2)cc1	Sfp PPTase inh 4µM, G9a block 50µM | Sfp inh conf 33µM
O=C(Nc1nnc(COc2ccc(Cl)cc2)s1)c1ccco1	12-LOX inh 45µM, Sfp PPTase inh 7.1µM, G9a block 3.2µM, VDR inh 28µM | Sfp inh conf 5.9µM | VDR confirm 4.2 | VDR FP inconclusive | VDR bla inactive | VDR viability inactive
COc1ccc2nc(S(=O)Cc3ncc(C)c(OC)c3C)[nH]c2c1 (stereo not drawn)	12-LOX inh 21.7µM!, Sfp PPTase inh 20µM!, G9a block 1.41µM, VDR inh 89.1µM! | Sfp inh conf 37.3µM | VDR confirm 2.67 | VDR FP inconclusive | VDR bla inactive | VDR viability inactive
COCCN(C(=O)C1CCC1)c1nnc(-c2cccnc2)s1	none
